The text below walks through data of PubChem BioAssay AID1508600 (Functional Genomics Laboratory (NCATS/FGL), 2020).

The campaign covered roughly 53,000 sequences. About 3,700 (7%) were called active.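 The calls were made as follows: active = gene knockdowns whose robust z-score for IL-1 alpha signal is at least 2 or at most -2, so actives lie on both sides; inactive = the rest.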 The sample as a whole holds a higher share of actives than the screen did.

This assay in a line: Components of the Cytosolic LPS Sensing Pathway: Gene Identification via Genome-wide siRNA Screen.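 Also: robust z of the log signal after scaling to non-targeting control siRNA wells of the plate.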 The settings on record: RAW264.7 macrophages, IL-1a HTRF, actives lie on both sides, screened at 100 nM (by protocol), cells primed 5 h with Pam3CSK4 first. An outline of the steps:
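RAW264.7; siRNA 100 nM final, RNAiMAX, 48h 37 degrees C; Pam3CSK4 5 h; LipidA + TransIT-TKO 24 h; IL-1a HTRF; CellTiter-Glo viability; robust z vs negative-control median.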
With GGUUCACUCCUGAUACCACTT against Ddo, the z-score is 1.29 (inactive).

Consider GGUGAAGAAAGUCAAGAAGTT against Spi1, for which the z-score was -2.46 (active).

On to GCCAGUACUUAGGUCUAAGTT against Mrps25, for which the z-score was 1.24 (inactive).

As to GCUGAUAAAUCUGAACUACTT against Dhrs7, the z-score was 1.15 (inactive).

For the sequence GCUAUGUGGACGUGACCUATT against Chrnb4, the z-score was -0.739 (inactive).

For GGUGACUGGUAAAUGCCAGTT against Olfr1502, the z-score was -0.428 (inactive).

For GGACAGAGCCUAGAAAACUTT against Mpdu1, the z-score is -1.15 (inactive).

Consider GGGAAUAUGUCUUGUGAUATT against Ddo, for which the z-score is 0.141 (inactive).

Regarding GGACAUCGGCUACAACACCTT against Fzd10, the z-score is -2.08 (active).

For the sequence CGCCUUCCUUCAACACGCATT against 1700049L16Rik, the z-score is -1.12 (inactive).

Consider CCUGGACAUAACCAAUGUATT against Glrp1, for which the z-score was 1.5 (inactive).

With GGAGGAGAUGAUGAAUUUUTT against Etf1, the z-score is 0.965 (inactive).

In the case of GGGACAGCUUUUGUGACUCTT against Raver1, the z-score is -2.16 (active).

Take GGAGAUUGAAGAGCUCCGATT against Cabp1: the z-score was -0.0021 (inactive).

Turning to GAACUUUUUUUCUGUGAACTT against Olfr175, the z-score is -1.58 (inactive).

On to GGAACAAGUGUCUGACAGUTT against Emc3, for which the z-score was 1.82 (inactive).

Turning to CCAUUGCAUGCAAUGACUATT against S100a10, the z-score was -1.25 (inactive).

Turning to GGAAGCAGGGCAGCUUAUUTT against Hbq1a, the z-score is -2.22 (active).

As to GGCCUACAGCUGGAAAGAATT against Chrm1, the z-score is 0.418 (inactive).

As for CCUGCAUUUACUCAACUUGTT against Snrpe, the z-score was -1.74 (inactive).

For GCCAGGAUAUGGAUAUGCATT against 1520401A03Rik, the z-score is -2.06 (active).

As to GCAUGACCUCAGGUUUUCUTT against Il20rb, the z-score was 1.57 (inactive).

GGGUGUGGCUGACUUUGAUTT against Otof: the z-score was -0.429 (inactive).

CGAGAAGAACUGUGUAAAGTT against Vldlr: the z-score is -0.184 (inactive).

In the case of GGAUACGCUUGUCCCACCATT against Mdm1, the z-score was -0.649 (inactive).

As to GGAAAACAGCUUUGAUUGGTT against Tmem232, the z-score is 0.868 (inactive).

In the case of GGAUUCUCACAAGUAAUUCTT against Ifi203, the z-score was 0.272 (inactive).

For the sequence GGAGGAUACAGUGGAGGGATT against Fbxl19, the z-score was 2.81 (active).

On to CGUGCUAGUGACCAUUUACTT against Limch1, for which the z-score is 0.625 (inactive).

In the case of CGGACUUACCAAAAGCGCATT against Lss, the z-score is 3.16 (active).

Take GGGCAGAAAACAACUGGAATT against Pappa: the z-score is -1.1 (inactive).

Take GCAGAGGUACGUGUUUGACTT against Gdf5: the z-score is 0.933 (inactive).

With GCCAUUUUAGAGCAGAUCCTT against Rundc3a, the z-score was -2.33 (active).

Take GGUUGGGCUGCCAAGUUUGTT against Fdx1: the z-score is 1.96 (inactive).

Regarding GGAAUUCAUGAAGUAUAACTT against Myo5c, the z-score is 0.941 (inactive).

As to GCAUGUUUACCUCAAAGUGTT against Cd209e, the z-score is 0.843 (inactive).

As for GCCAACUAGAAAACAACUGTT against Pdzd11, the z-score is 1.6 (inactive).

For the sequence AUCUUUCAGUCACACGACCTT against A730085E03Rik, the z-score was -0.942 (inactive).

GCUAUGGGUAAACUUUUUGTT against Olfr354: the z-score is 0.905 (inactive).

GGAGUUCAAAGAUGCAAUUTT against Zfyve27: the z-score was 2.33 (active).

On to “UGCCCAAGACUCAGAAGUCTT against Igf1”, for which the z-score is 0.0658 (inactive).

As to GGAGAUCACCUACGACAUGTT against Lgals8, the z-score was 0.446 (inactive).

Regarding GGAAGAAGCAGGUGAUUAATT against Grb14, the z-score is -1.24 (inactive).

GGCAAACUUAUCUUCUUCUTT against Ahsa1: the z-score is -1.89 (inactive).

On to GGUACCCAGCGAUCAUGCATT against Olfr1370, for which the z-score was -0.109 (inactive).

GGUGCAAGAUAGUACGAUGTT against Gle1: the z-score is -0.649 (inactive).

Take GGAGCUUAAAGUGAGCGGCTT against Lage3: the z-score was -0.859 (inactive).

On to GGCCUUGUAUGAAUUAUUUTT against Sqle, for which the z-score is 2.18 (active).

GGACCACUAGACCUGAUAATT against Itgb1bp1: the z-score is 0.116 (inactive).

CGGUGGAAAUACCAGGAUGTT against Tshb: the z-score is 0.406 (inactive).

CGGUGAAGACUAUCAUGGUTT against Tln1: the z-score is -0.791 (inactive).

For the sequence GGCCGAAUCACAGAAACUCTT against Mrps18a, the z-score is 1.87 (inactive).

Consider “CGAGGAGAAUUUGUAAUGATT against Etfrf1”, for which the z-score is -0.554 (inactive).

As for GGAGGGACAUGAUUUUGAATT against Pfkfb2, the z-score was 2.22 (active).

GGGCCUUCAAAACGAGAAGTT against Cyp4f39: the z-score is 0.339 (inactive).

Take GCCUCGAGAUAUUCUUUGUTT against Snrnp200: the z-score was -2.07 (active).

As for GGUUGUCGUCAACAAGAGCTT against Krt72, the z-score was 1.96 (inactive).

As to GGUGGACAUUCCUAAGAUUTT against Ago1, the z-score is -0.97 (inactive).

As for GGCUUUUGAUGAGGUAAAATT against Plekho2, the z-score was -1.12 (inactive).

Take GGAAAGGAAUGUUCAAAUUTT against Psmb8: the z-score is 2.02 (active).

Regarding CGAUGACGGGAAAUAAUUUTT against Snx4, the z-score was -0.663 (inactive).

GGAAGCAUUGAUUUUCAUCTT against Prok2: the z-score was 1.82 (inactive).

With CCGAGACAUAUACAAAGGATT against Klkb1, the z-score is -0.36 (inactive).

For the sequence GGUGUUGAACAAAUUAACUTT against Pprc1, the z-score is 0.508 (inactive).

GAUUCUUACUUUGGUCUACTT against Olfr9: the z-score was 0.62 (inactive).

GGCCAAAGUGGUGUGUUUCTT against Mta1: the z-score was 2.46 (active).

As to GUGGUAAACAGAAUGGUGATT against Ccdc92b, the z-score is -1 (inactive).

CCUCUGUCAGUUGGUUAACTT against Mon2: the z-score is -2.33 (active).

GGCCAGAAUGUAUAAAGCUTT against Mboat7: the z-score is -1 (inactive).

For GCCACGACCAUUCAGACUCTT against Lrrc42, the z-score is 1.27 (inactive).

As to GGAACUCCUCAAACGAAGGTT against Bmp3, the z-score was 0.553 (inactive).

For the sequence GCCCUUUCCGUCUGAAAUCTT against Hydin, the z-score is 2.06 (active).

With GGUUGGAUACUCGUCUUCATT against Olfr421-ps1, the z-score was 1.16 (inactive).

As to GGACGGUCCUCUUAAAAGATT against Chat, the z-score is -0.394 (inactive).

Regarding GGCCAUCUUUGACAGUGCUTT against Dnah1, the z-score is 1.11 (inactive).

Consider GCGGCCACGGGACGGCGGUTT against Hmx2, for which the z-score is -0.455 (inactive).

In the case of CCGGGAAACCAACAAAUCATT against Rbmxl1, the z-score was 2.19 (active).

With GCAAGAUUGGAAUGCUCCATT against 3830403N18Rik, the z-score is 0.309 (inactive).

For the sequence GGAUGUUAAAAUUGCCCUGTT against Olfr911-ps1, the z-score is 0.896 (inactive).

In the case of GGAUAAAGCCACAUUUGGUTT against Apoh, the z-score was -0.483 (inactive).

As for GGAUAACGUAAUGAAGAUCTT against Fgfr1, the z-score is -0.866 (inactive).

With GGAAGAUGCCUUUUCCAAGTT against Syt1, the z-score was 0.752 (inactive).

Consider CCCUCAAAUAACAUCCAGGTT against Sh3d21, for which the z-score is -1.93 (inactive).

As to GGGCUUCUUUGACCUCAUCTT against Kdelr1, the z-score is -2.71 (active).

Turning to UGCCUCAAUCAUAAGUCCCTT against Olfr730, the z-score is -0.551 (inactive).

On to GGAACAAAUUCUGGAGUUGTT against Zfp287, for which the z-score is 0.791 (inactive).

“GGAGCUGAGAAACAAGAUUTT against Bspry”: the z-score is -0.972 (inactive).

In the case of GGAUGUGUUCUAUUCUAUATT against Oprl1, the z-score is 0.134 (inactive).

With GGGCAAAAGUACUUUGACUTT against Ensa, the z-score is 2.2 (active).

GUGAUUGGGAACCUGUUUATT against Paqr6: the z-score was -1.35 (inactive).

GCUCCACCGAGAAAUUACUTT against Magt1: the z-score is 1.63 (inactive).

With GCUUCACGAUUAAAACUAATT against Ltb4r1, the z-score is 0 (inactive).

On to CGGGAAGUAAACAUUUCCATT against Rassf6, for which the z-score is 0.527 (inactive).

As to GGAGAAACGAAAAGACUCUTT against Brpf1, the z-score is -2.25 (active).

Turning to CGUACCACACGAUGAAUAGTT against Pou4f1, the z-score is -0.525 (inactive).

Consider CGGCCUGACAUCAACCUUGTT against Fam193b, for which the z-score is -0.915 (inactive).

On to GGAAGUGAGAAGAUGGAUATT against Fam163b, for which the z-score was 0.93 (inactive).

As to GGCAGUUAGUAAGUUUAAATT against Eif5a2, the z-score is 1.22 (inactive).

With GCGACUGUACAACGAAUUGTT against Clp1, the z-score was 3.34 (active).

On to GGCAAGUGAGGAAAAGAGGTT against Setd1a, for which the z-score is -0.741 (inactive).

For the sequence GCGGCCUCUUGAAUGAUUCTT against Ccndbp1, the z-score is 2.16 (active).

On to CCGAAUACGUGAAGACGCATT against Slc25a1, for which the z-score was -0.967 (inactive).

Regarding GCAUCCAUCAAAUCAAAAUTT against Met, the z-score was 3.03 (active).

For the sequence GGUUCGACGAAGAUCAGAGTT against Akap1, the z-score is -0.634 (inactive).

As to GCUCUGUUGUGGAUGCAAUTT against Lonrf2, the z-score was 0.859 (inactive).

Take GGACCCAAAUCUUUUUAGATT against Wac: the z-score is -1.03 (inactive).

GGAUGAAGAAGAUGAAGAUTT against Prepl: the z-score was -2.62 (active).

With GGUAGACCAGCUUAAGAAGTT against Gngt1, the z-score is -0.0811 (inactive).
